Data: the supplement of paper PMC6555819

Legend:
Test in all cases: PBM binding z-score (relative to random genomic background probes); higher = stronger binding; sequences stand for … in GC…GCGATTGACAGCGTAGAATGAAGG
[1] = test system: RARb homodimer (NR concentration 270 nM)
Summary of the method: (§1)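 Custom Agilent 4×180K protein-binding microarrays carried double-stranded probes. Their 34-nt variable regions held direct-repeat seeds, single-nucleotide variants, half-site ablations and random human genomic background sequences. Arrays were incubated 1 h with ligand-free nuclear receptor dimers in PBS pH 7.4, 2% milk, 0.02% Triton X-100, 1 mM DTT, 0.2 mg/mL BSA and 0.4 mg/ml salmon testes DNA. Antibodies against each partner (one per run) detected binding, and scanned fluorescence was regression-normalized. Binding z-scores use random background probes as reference.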

[2] = test system: RARg:RXRa (NR concentration 270 nM, RXRa partner concentration 90 nM)
Summary of the method: as §1

[3] = test system: RARg homodimer (NR concentration 270 nM)
Summary of the method: as §1

[4] = test system: RXRa DBDmut IVT, anti-RXR (DBD mutation: RXRa K156A/R161A, NR concentration 90 nM)
Summary of the method: as §1

[5] = test system: RXRa homodimer (NR concentration 180 nM)
Summary of the method: as §1

[6] = test system: THRa:RXRa (NR concentration 90 nM, RXRa partner concentration 90 nM)
Summary of the method: as §1

[7] = test system: THRa homodimer (NR concentration 90 nM)
Summary of the method: as §1

[8] = test system: VDR homodimer (NR concentration 270 nM)
Summary of the method: as §1

Sequence	PBM binding z-score [1]	PBM binding z-score [2]	PBM binding z-score [3]	PBM binding z-score [4]	PBM binding z-score [5]	PBM binding z-score [6]	PBM binding z-score [7]	PBM binding z-score [8]
ATCGAAAGGTCGACGAGGTGGGTATACACCGTTT	2.71	4.03	3.85	0.746	4.17	2.51	-0.214	0.638
CCTTACGGGTCACACCAGGTTATAGCATCGGAGT	3.26	4.99	4.64	1.32	5.18	5.22	0.963	1.61
TCTTGTAGATCAACAGGAGGTTAAGATAGATCGA	0.539	1.16	0.391	0.496	1.04	0.854	-0.513	-0.27
AGAATGAAGTTAAGATCAGGGAAACAGAATACAT	-0.296	0.141	0.297	-0.544	0.166	0.135	-0.599	-0.0314
GCTTGTAGATCAAGGTTAACAAAGACTAAGCTAA	0.609	0.795	0.37	0.051	1.05	1.49	-0.000318	-0.118
GCTAGTTGGTCTGTAAAAGGTCACACACCGGTCG	5.02	5.01	4.62	0.681	5.65	3.52	1.78	1.81
ACAGACAGGTGAGTGAAGGTAAGTCAGCTGGACG	0.373	0.45	0.335	-0.68	0.274	1.03	-0.473	-0.657
ATCTCTAGGTAACATGTTCAGTGAAAGAGAGGAC	0.187	0.668	0.705	0.0522	0.565	1.04	0.541	-0.0529
TCATATAGGTAAAGGTGCAAGTCGAACGATATGA	0.0991	0.803	0.522	0.75	1.18	0.151	-0.746	0.385
CGAACCAGGTCAGAACAGGACAGTGAAGGATGAT	2.14	2.84	3.33	0.868	2.06	3.69	0.812	0.276
CGTCCAAGGTCAGAGAGGCCAGTGAATGCCGAGT	4.08	4.46	5.6	2.66	3.4	3.28	1.86	2.3
CCTCGGAGAACAGAAGGTCAGAGCTGTCCGCTTT	2.93	2.11	1.99	0.355	2.01	1.77	-0.175	0.014
GCAGACAGGTGAATCGCAGGTAACTCAGGGTGGC	0.0663	0.806	0.164	-0.612	0.449	1.31	-0.285	-0.754
CGAACTAGGTCAAGGACTGTGAATCTCCGCACGC	2.85	3.76	4.41	1.33	2.35	2.52	1.03	0.0818
ACAGACAGGTGAGTGAAGGTAACCCAGCTGGACG	0.564	0.107	0.469	-0.852	0.562	1.63	0.00911	-0.164
GCTATTATTTGAAAGGGCAACCGAATGATTCTCG	2.11	1.12	1.27	0.947	1.03	0.568	0.3	0.995
CAAACTAGGTCACGGAGGTCAAAGTCCGTGCGTA	5.44	7.06	7.31	3.08	7.23	4.74	3.58	5.9
CGAACTATGTCATCCAGGACAGTGAATACATTGA	0.612	0.908	1.14	0.468	0.578	1.71	0.973	0.592
TTACCAAGGTGACGGTCGTTGATCCCTCTGTAGA	1.18	0.607	0.608	-0.779	0.836	2.01	0.865	-0.245
CGTCCCAGGTCAAAGGTCAGTGAAGAGATGACGG	5.2	7.98	7.02	2.62	9.93	4.99	2.8	2.7
TCTTGTAGATCTGCAGGTTAAGAAAGCTGGCCAA	0.11	-0.162	-0.524	0.681	0.267	0.319	-0.531	-0.245
CCTATTAGTTGACCATAAGAGCAACCGAAGCTCG	0.851	0.678	0.927	0.811	0.6	0.468	0.721	1.03
GGAACGAGGGCATTCGAGTCGATAGCATGGCGAT	0.222	1.01	1.35	3.2	0.622	2.5	-0.885	1.87
GCTATAAGTTGAAAGGGCAACCGAATGATTCTCG	2.13	2.28	1.81	1.24	2.42	1.16	-0.205	0.188
ATCGAAAGGTCGAGGTGAGTAAAGAGAAAGGGAA	2.34	4.22	4.38	0.813	4.08	2.63	0.539	0.357
GCTGGTAGATCAAGGTTAAGAAAGACTAAGCTAA	0.171	0.216	0.368	-0.116	0.692	1.36	-0.209	-0.133

Sequence	PBM binding z-score [1]	PBM binding z-score [2]	PBM binding z-score [3]	PBM binding z-score [4]	PBM binding z-score [5]	PBM binding z-score [6]	PBM binding z-score [7]	PBM binding z-score [8]
TCTTGTAGATCAACAGGAGGTGAAGAAAGATCGA	0.000947	0.381	0.0903	0.184	0.315	0.726	-0.344	-0.884
CCGAGTAGGTTATGCGGCATTCAGGCAACGGTGA	0.275	0.0373	-0.0255	-0.0566	0.274	-0.034	0.263	-0.167
AGTATTAGTTGACTTAGGGCAACCGATACGACGC	1.29	0.595	1.02	0.0389	0.49	1.53	0.518	0.538
CCAGAGAGGTGAAAGGTAACTCAGTCTGGTACGC	1.42	2.57	1.44	0.39	3.56	2.1	0.391	0.0875
ATCTCTAGGTGAAGTTCAGTGAAAGATCGATAGA	1.53	1.3	1.46	0.512	0.437	1.19	0.0183	0.509
ATCTCTAGGTAACCAAGTTCGGTGAATGCCGAAC	0.477	0.289	0.0649	0.0543	0.189	0.968	0.803	1.13
CGAACGAGGGCATGAGTTGATAGCAAATGCCGAT	0.843	1.54	2	2.58	1.17	1.48	-0.132	2.02
TCTATTAGTTGAAGGGCGACCGACGAGTCCGTTT	0.596	0.105	-0.00665	1.84	0.439	0.0101	0.203	1.32
CAAACTAGGTCAAAGGTTAAAGTCGAGCCAACCA	3.86	7.3	5.26	2.59	8.93	4.29	1.04	1.6
TCTAGTTGGTGAAAGGTCACACACTCGAAATGCG	4.86	6.24	5.72	1.95	7.42	3.97	2.01	2.58
CCGGACAGGTGAGAAGGTAACTCAGCCTCGATTA	0.613	0.4	0.787	-0.0237	0.117	0.16	0.35	-0.222
TCATATAGGCAATACAGGTGAAAGTCGGCATCTA	0.329	0.188	0.134	1.25	0.668	0.629	-0.127	-0.277
GCTCGGAGGACAAGATCAGAGCTTTGTCCGTAGA	-0.303	-0.459	0.204	-0.708	-0.639	0.191	-0.651	-0.587
CCTGCTAGGTCAATGATCAGCTAAAGCAGCTCGC	2.32	3.18	4.16	1.82	1.83	1.99	-0.185	-0.421
CTACAAAGGTGAACAAGGTCGTTGATTACTATTC	3.33	3.64	3.01	1.76	3.64	3.69	1.37	2.51
CGAACTAGGTCATCCAGGCCAGTGAATACATTGA	3.18	4	4.59	2.18	2.85	3.23	1.19	1.33
TGAATGAGGTTATTAGATCAGGGAACGTTGCAAA	0.387	1.36	0.893	1.46	1.66	2	0.756	0.942
TCATATAGGGAAAAGGTGAAAGTCGGTGTGGTAA	2.04	1.27	0.821	2.07	1.93	1.27	0.582	0.643
AGAATGAGGTTATACGTAGATCATGGAAGAAAGT	1.02	2.06	1.29	1.74	2.45	2.42	0.532	0.975
GTACCAAGGTGAATAGGTCGGTGATGAGTAGGCG	1.58	1.83	1.21	-0.398	1.14	1.57	0.522	0.177
TCTACTAGTTGATTAGGGCAACCGAAACAGCGGA	0.379	0.164	0.225	0.346	0.0714	0.604	-0.104	-0.302
ATCTCTAGGTTAAGTTCAGTGAAAGATCGATAGA	2.18	2.18	2.54	2.12	1.41	1.99	1.4	3.19
CGTTACGGGTCACTCCAGGTTATAGCATCGGAGT	3.08	4.49	4.8	1.5	4.86	4.97	0.567	1.17
CGTGCAAGGTCAAGGTCAGTGAAAGAGACTCGAA	5	6.85	7.64	3.8	6.7	4.26	3.18	3.35
CCTTACGGGTCACTGACAGGTTATAACATTTGGA	3.33	5.87	4.56	1.78	5.31	3.12	0.436	1.21
GATACAGGGTCAGCTAGAGGCCGGAGTATGGAAA	3.18	5.66	4.38	1.07	4.04	2.7	0.265	0.333
